Laboratory results as given in the antibiotic and cytotoxicity screens of Wong et al. (2023).
The whole screen tested about 39,000 compounds, of which about 1,500 (3.8%) were called active. The sample as a whole holds a higher share of actives than the screen did.

What follows are compounds tested on HSkMC (human skeletal muscle cells) (assay: cytotoxicity call (relative viability < 0.9)). Conditions: 10 µM.
In the case of `Cc1ccc(S(=O)(=O)Nc2ccc3c(c2)C(=O)N([C@H](C)CO)C[C@H](C)[C@@H](CN(C)C(=O)CCC(F)(F)F)OCCCC[C@@H](C)O3)cc1`, the cytotoxicity call is reported as “inactive”.
In the case of `O=C(C[C@@H]1C[C@@H]2c3cc(NS(=O)(=O)c4ccccc4)ccc3O[C@@H]2[C@H](CO)O1)NCC(F)(F)F`, the cytotoxicity call is reported as “inactive”.
`C[C@@H]1CN([C@H](C)CO)C(=O)c2cc(NS(=O)(=O)c3cccs3)ccc2O[C@@H]1CN(C)Cc1ccc(Cl)c(Cl)c1` was tested, and the cytotoxicity call was “inactive”.
For `CCCCCCOC(=O)/N=C(/N)c1ccc(NCc2nc3cc(C(=O)N(CCC(=O)OCC)c4ccccn4)ccc3n2C)cc1`, the cytotoxicity call was “active”.
In the case of `Cc1sc(Nc2ccccc2)nc1-c1ccc(Cl)cc1`, the cytotoxicity call is reported as “inactive”.
For `Cc1ccc(S(=O)(=O)Nc2ccc3c(c2)C(=O)N([C@@H](C)CO)C[C@@H](C)[C@@H](CN(C)S(=O)(=O)c2ccc(C)cc2)OCCCC[C@H](C)O3)cc1`, the cytotoxicity call was “inactive”.
For `C[C@@H]1CCCCO[C@@H](CN(C)Cc2ccc(C(F)(F)F)cc2)[C@H](C)CN([C@@H](C)CO)C(=O)c2cc(NC(=O)NC3CCCCC3)ccc2O1`, the cytotoxicity call was “inactive”.
In the case of `COc1cccc2c1C(=O)c1c(O)c3c(c(O)c1C2=O)C[C@@](O)(C(=O)CO)C[C@@H]3O[C@H]1C[C@H](N)[C@@H](O)[C@H](C)O1`, the cytotoxicity call is reported as “inactive”.
`O=C(C[C@@H]1CC[C@@H](NC(=O)Cc2ccccn2)[C@H](CO)O1)NCCc1ccncc1` was tested, and the cytotoxicity call was “inactive”.
For `COCC#Cc1ccc([C@H]2[C@@H](CO)N3C(=O)CN(C(=O)c4cccnc4)C[C@@H]23)cc1`, the cytotoxicity call was “inactive”.
`C[C@@H]1CN([C@H](C)CO)C(=O)c2cccc(NC(=O)Nc3cccc4ccccc34)c2O[C@@H]1CN(C)S(=O)(=O)c1ccc(F)cc1` was tested, and the cytotoxicity call was “inactive”.
With `O=C(O)C1C(=CCO)OC2CC(=O)N21.[LiH]` (stereo not drawn) the cytotoxicity call was “inactive”.
In the case of `C[C@@H]1CN([C@@H](C)CO)C(=O)Cc2cc(NS(=O)(=O)c3ccc(Cl)cc3)ccc2O[C@@H]1CN(C)S(C)(=O)=O`, the cytotoxicity call is reported as “inactive”.
For `C[C@H](CO)N1C[C@H](C)[C@@H](CN(C)C(=O)NC2CCCCC2)OCCCC[C@H](C)Oc2ccc(NC(=O)C3CCCCC3)cc2C1=O`, the cytotoxicity call was “inactive”.
In the case of `C[C@H](CO)N1C[C@H](C)[C@H](CN(C)CC2CCCCC2)Oc2ccc(NC(=O)Nc3ccc(C(F)(F)F)cc3)cc2C1=O`, the cytotoxicity call is reported as “active”.
With `C[C@H]1CN([C@@H](C)CO)C(=O)c2cccc(NC(=O)Nc3ccc4c(c3)OCO4)c2O[C@@H]1CN(C)C(=O)Nc1cccc2ccccc12` the cytotoxicity call was “inactive”.
For `COc1ccc2c3c([nH]c2c1)[C@H](CO)N(C[C@]13CN(CC2CCCCC2)C1)C(=O)Nc1cccc(c1)F`, the cytotoxicity call was “active”.
For `COc1ccc(NC(=O)Nc2cccc3c2O[C@@H](CN(C)C(=O)Nc2cccc4ccccc24)[C@@H](C)CN([C@@H](C)CO)C3=O)cc1`, the cytotoxicity call was “inactive”.
`COc1ccc(S(=O)(=O)Nc2ccc3c(c2)CC(=O)N([C@H](C)CO)C[C@H](C)[C@@H](CN(C)Cc2ccc(Oc4ccccc4)cc2)O3)cc1` was tested, and the cytotoxicity call was “inactive”.
With `COc1ccc(S(=O)(=O)N(C)C[C@H]2Oc3ccc(NS(=O)(=O)c4ccc(F)cc4)cc3CC(=O)N([C@@H](C)CO)C[C@@H]2C)cc1` the cytotoxicity call was “inactive”.
In the case of `C[C@H]1CCCCO[C@H](CN(C)Cc2ccc(C(F)(F)F)cc2)[C@@H](C)CN([C@@H](C)CO)C(=O)c2cc(NC(=O)Cc3ccccc3)ccc2O1`, the cytotoxicity call is reported as “inactive”.
For `C[C@H](CO)N1C[C@H](C)[C@@H](CN(C)Cc2ccc(Cl)c(Cl)c2)OCCCC[C@H](C)Oc2ccc(NC(=O)Nc3ccc(C(F)(F)F)cc3)cc2C1=O`, the cytotoxicity call was “active”.
`O=C(OCC1OC(OC(=O)c2cc(O)c(O)c(OC(=O)c3cc(O)c(O)c(O)c3)c2)C(OC(=O)c2cc(O)c(O)c(OC(=O)c3cc(O)c(O)c(O)c3)c2)C(OC(=O)c2cc(O)c(O)c(OC(=O)c3cc(O)c(O)c(O)c3)c2)C1OC(=O)c1cc(O)c(O)c(OC(=O)c2cc(O)c(O)c(O)c2)c1)c1cc(O)c(O)c(OC(=O)c2cc(O)c(O)c(O)c2)c1` (stereo not drawn) was tested, and the cytotoxicity call was “inactive”.
For `COc1ccc(S(=O)(=O)N(C)C[C@@H]2Oc3ccc(N(C)C)cc3CC(=O)N([C@H](C)CO)C[C@@H]2C)cc1`, the cytotoxicity call was “active”.
In the case of `CN1C(=O)c2cc(NC(=O)C3CCOCC3)ccc2OC[C@@H]2O[C@@H](CC(=O)NCc3ccccc3F)CC[C@H]21`, the cytotoxicity call is reported as “inactive”.
For `C[C@@H]1CCCCO[C@@H](CN(C)Cc2ccccc2)[C@H](C)CN([C@@H](C)CO)C(=O)c2cc(NC(=O)C3CCCCC3)ccc2O1`, the cytotoxicity call was “inactive”.
For `COCC(=O)N1C[C@H](C)[C@@H](OC)CN(C)C(=O)c2cc(NC(=O)Nc3cccc(F)c3)ccc2OC[C@@H]1C`, the cytotoxicity call was “inactive”.
With `COCCNC(=O)C[C@@H]1CC[C@@H](NS(=O)(=O)c2ccc(C)cc2)[C@H](CO)O1` the cytotoxicity call was “inactive”.
In the case of `C[C@@H]1CN([C@H](C)CO)C(=O)CCCn2nncc2CO[C@H]1CN(C)C(=O)Nc1cccc(C(F)(F)F)c1`, the cytotoxicity call is reported as “inactive”.
`C[C@H](CO)N1C[C@H](C)[C@@H](CN(C)S(=O)(=O)c2ccc(Cl)cc2)Oc2c(NS(C)(=O)=O)cccc2C1=O` was tested, and the cytotoxicity call was “inactive”.
`C[C@@H]1CN([C@@H](C)CO)C(=O)c2cc(NS(=O)(=O)c3cccs3)ccc2O[C@@H](C)CCCCO[C@H]1CN(C)C(=O)Cc1ccccc1` was tested, and the cytotoxicity call was “inactive”.
In the case of `C[C@@H]1CN([C@H](C)CO)C(=O)c2cccc(NC(=O)Nc3cccc4ccccc34)c2O[C@H]1CN(C)C(=O)Nc1cccc2ccccc12`, the cytotoxicity call is reported as “active”.
With `C[C@@H]1CN([C@@H](C)CO)C(=O)c2cccc(NS(=O)(=O)c3cccs3)c2O[C@@H]1CN(C)C(=O)Nc1cccc2ccccc12` the cytotoxicity call was “inactive”.
With `CCCN(C)C[C@H]1OCCCC[C@@H](C)Oc2ccc(NC(=O)C3CCCCC3)cc2C(=O)N([C@H](C)CO)C[C@@H]1C` the cytotoxicity call was “inactive”.
In the case of `C[C@@H]1CN([C@H](C)CO)C(=O)Cc2cc(NC(=O)Cc3ccccc3)ccc2O[C@H]1CN(C)Cc1ccc(Cl)c(Cl)c1`, the cytotoxicity call is reported as “inactive”.
With `COc1ccc(S(=O)(=O)Nc2ccc3c(c2)CC(=O)N([C@@H](C)CO)C[C@@H](C)[C@H](CN(C)Cc2ccc(-c4ccccc4)cc2)O3)cc1` the cytotoxicity call was “inactive”.
In the case of `C[C@H](CO)N1C[C@H](C)[C@@H](CN(C)Cc2ccc(C(=O)O)cc2)OCCCC[C@H](C)Oc2ccc(NC(=O)Nc3ccccc3)cc2C1=O`, the cytotoxicity call is reported as “inactive”.
In the case of `COc1ccc(S(=O)(=O)Nc2ccc3c(c2)CC(=O)N([C@@H](C)CO)C[C@H](C)[C@@H](CN(C)S(=O)(=O)c2ccc(C)cc2)O3)cc1`, the cytotoxicity call is reported as “inactive”.
For `COc1ccc(CN(C)C[C@@H]2OCCCC[C@H](C)Oc3ccc(NC(=O)c4ccccc4)cc3C(=O)N([C@H](C)CO)C[C@H]2C)cc1`, the cytotoxicity call was “inactive”.
`CCc1c(O)cc(O)c(C(=O)c2ccc(OCCN3CCOCC3)c(OC)c2)c1CC(=O)N(CCOC)CCOC` was tested, and the cytotoxicity call was “active”.
`C[C@H](CO)N1C[C@H](C)[C@@H](CN(C)C(=O)CCCN(C)C)OCCCC[C@H](C)Oc2ccc(NC(=O)Nc3ccc(C(F)(F)F)cc3)cc2C1=O` was tested, and the cytotoxicity call was “inactive”.
For `c1ccc2c(c1)[nH]c1ncccc12`, the cytotoxicity call was “inactive”.
`C[C@H]1CN([C@@H](C)CO)C(=O)c2cccc(NC(=O)Nc3cccc4ccccc34)c2O[C@H]1CN(C)Cc1ccc(Cl)c(Cl)c1` was tested, and the cytotoxicity call was “inactive”.
